Measurements reported in PubChem BioAssay AID492998 (Southern Research Specialized Biocontainment Screening …, 2010).
Screen size: about 2,300 compounds; about 550 (24%) were called active. These entries were drawn from the full list. Measured potencies and affinities stand elsewhere. A number with no mark means an inactive call. No rule for the calls is given here.

experiment: Vero E6 cell cytotoxicity, dose response, cytotoxicity control for non-replicating M. tuberculosis project, secondary assay (AID 492998); conditions: series mostly up to 20 µM; viability: at the top concentration;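 also: 100% = vehicle-treated cells and 0% = background wells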

Compound | viability [%]
COc1c[nH]n(C2CCCCC2)c(=O)c1=O | 93.4
CCCN(Cc1nnc(-c2ccccc2Cl)o1)C(=O)c1cc([N+](=O)[O-])cc([N+](=O)[O-])c1 | 82.5
Cc1ccc(NC(=O)COc2ccc3c(c2)CCC3)nc1 | 108
COc1ccc(CNC(=O)c2cc3cccc(O)c3oc2=N)cc1 | 92.5
CCc1ccc(N2NC(=O)/C(=C/C=C/c3ccco3)C2=O)cc1 | 95.8
O=C(COc1cccc2ccccc12)Nc1nc2ccccc2[nH]1 | 87.5
CC1Cc2cc(/C=C3/SC(=S)NC3=O)ccc2O1 (stereo not drawn) | 84.9
c1ccc(-c2nc(NCCCn3ccnc3)c3ccccc3n2)cc1 | 82.4
Cc1cccc2cc(C#N)c(NCCCn3ccnc3)nc12 | 86.1
O=C(COC(=O)CCc1c[nH]c2ccccc12)Nc1cc([N+](=O)[O-])ccc1Cl | 79
Cc1nnc(N/N=C/c2cccc(OCc3ccc(Cl)c(Cl)c3)c2)n1N | 83.2
CCCCCCC1CC(C)(C(=O)CNc2nncs2)OC1=O (stereo not drawn) | 99.8
CCCn1nnc(NC(=O)COc2ccc(CC)cc2)n1 | 100
Cc1nc(C(=O)Nc2ccccc2)sc1C(=O)Nc1ccccc1 | 90.4
CNC(=O)c1[nH]cnc1C(=O)Nc1ccc(Cl)cc1 | 103
Nc1nnc(Sc2ncccc2[N+](=O)[O-])s1 | 112
CC(C)OC(=O)C(C)Oc1ccc(C(=O)NCCc2ccccc2)cc1 (stereo not drawn) | 96.7
CC(=O)c1cc2c(ccc3ccccc32)oc1=O | 107
Cn1cccc1/C=C1/C(=O)NC(=S)N(Cc2ccc(F)cc2)C1=O | 78.3
Cc1ccc(/C=C2/C(=O)NC(=O)N(CCc3ccc(F)cc3)C2=O)s1 | 94.2
O=C1CC(N2CCSCC2)C(=O)N1CCc1ccccc1 (stereo not drawn) | 108
CCCCSc1nnc(-c2cc(Br)ccc2N)c(=O)[nH]1 | 98.3
O=C(NCCc1cccc(Cl)c1)c1cc2ccccc2oc1=O | 109
Cc1ccc(-c2ccc(/C=N/NC(=O)CN3CCCC3)o2)cc1Cl | 91.8
COc1ccccc1OCCNC(=O)c1cc([N+](=O)[O-])cc([N+](=O)[O-])c1 | 101

Compound | viability [%]
O=C(N/N=C/c1ccccn1)c1cc([N+](=O)[O-])cc([N+](=O)[O-])c1 | 107
COC(=O)C1=C(C)N(CC2CC2)C(=NCc2cccc(Cl)c2)N[C@H]1c1ccccc1 | 87.9
O=C(COc1ccc(Br)cc1)N/N=C1/SCC(=O)N1Cc1ccccc1 | 73.1
CC(=O)c1c(O)cc(=O)n(-c2ccccc2)c1-c1ccc(C)cc1 | 93
CN(C)CCC(=O)N1c2ccccc2Sc2ccc(Cl)cc21 | 99.6
CCOC(=O)c1ccc(NC(=O)NS(=O)(=O)c2ccc(C)cc2)cc1 | 99.6
O=C(OCCCCN1C(=O)c2ccccc2C1=O)c1ccc(Br)o1 | 112
O=C(CCS(=O)(=O)c1ccccc1)Nc1nnc(-c2ccco2)o1 | 84.5
COc1ccc(C2(O)CCN(CC(=O)Nc3nc(-c4ccccc4)cs3)CC2)cc1 | 86.3
CC(C)Cc1nnc(NC(=O)CCS(=O)(=O)c2ccc(Cl)cc2)s1 | 76.8
O=C(COc1ccc2ccccc2c1)Nc1nccs1 | 96.3
Cc1cccc(NC(=O)COC(=O)CCc2c[nH]c3ccccc23)c1C | 110
O=C(COC(=O)COc1ccc(Nc2ccccc2)cc1)NCc1ccco1 | 101
c1ccc2[nH]c(NC3=NCCC3)nc2c1 | 94.7
Cc1cc2n(n1)SC(Nc1ccccc1)N2 (stereo not drawn) | 86.7
O=C(Nc1nc2ccccc2[nH]1)c1ccc(F)cc1 | 87.5
CCOc1ccc(C(=O)Nc2nc3ccccc3[nH]2)cc1OCC | 77.5
Nc1ccc(C(=O)N/N=C\C=C\c2ccc([N+](=O)[O-])cc2)cc1 | 93.4
CCCOC(=O)c1cc(-c2ccc(C=O)o2)ccc1Cl | 96.6
CCCCCCCCCCn1cc(C(C)=O)c(=O)[nH]c1=O | 102
CCC(CC)COC(=O)C(C#N)c1nc2ccccc2nc1N1CCN(CC)CC1 (stereo not drawn) | 79.7
CC(CCc1ccccc1)NC(=O)COC(=O)c1cccs1 (stereo not drawn) | 99.3
COc1ccc(N2C(=O)NC(=O)/C(=C/c3ccc([N+](=O)[O-])s3)C2=O)cc1 | 84.4
O=C(NCCC1=CCCCC1)c1ccc(Br)o1 | 87.7
Cc1n[nH]c(=S)n1/N=C/c1ccc(OCc2ccc(Cl)cc2Cl)cc1 | 95

Compound | viability [%]
Cc1cc(-c2c(C)[nH]n(-c3ccccc3)c2=O)n[nH]1 | 79.9
O=C1CC(N2CCC(C(=O)N3CCCCC3)CC2)C(=O)N1 (stereo not drawn) | 106
CCOC(=O)C1=C(c2ccccc2)NC(N)=NC1c1ccc(OCc2ccc(Cl)cc2)c(OC)c1 (stereo not drawn) | 83.5
CCC(=O)c1ccc(OCc2ccc(C(=O)OC)cc2)cc1 | 93.7
CCOC(=O)C(=O)NC12CC3CC(CC(C3)C1)C2 | 102
COC(=O)c1cc(-c2ccc(OC)cc2)on1 | 96.7
O=C1OC(/C=C/c2ccccc2)=NC/1=C\c1cccnc1 | 101
CCC1CCC(c2nnc(-c3ccc([N+](=O)[O-])cc3)o2)CC1 (stereo not drawn) | 106
O=c1c2c([N+](=O)[O-])cc([N+](=O)[O-])cc2nc2ccccn12 | 90
O=C(OCc1cccc([N+](=O)[O-])c1)c1ccc2ccccc2n1 | 94.8
CCCNC(=O)COC(=O)c1cc2c(=O)n3ccccc3nc2s1 | 103
CN1/C(=C\C=N\NC(=O)c2cccnc2)C(C)(C)c2ccccc21 | 97.1
O=C(OCC(=O)N1CCc2ccccc2C1)c1cccc([N+](=O)[O-])c1 | 99.2
COc1cc(/C=N/NC(=O)c2ccncc2)ccc1OC(=O)c1cccc(F)c1 | 97.5
COc1ccc(NC(=O)COc2ccccc2)cc1Cl | 89.8
Clc1cccc(CNCCNCc2cccc(Cl)c2)c1 | 84.5
CCOC(=O)Nc1cccc(OCC(=O)Nc2ccccc2OC)c1 | 92.2
Clc1ccc(Cl)c(OCCCCNCc2ccccc2)c1 | 86.6
Cc1ccc(NC(=O)CCSc2nnc(Cc3ccccc3)o2)cc1 | 97.4
O=S(=O)(c1ccc(OCC2CO2)cc1)c1ccc(OCC2CO2)cc1 (stereo not drawn) | 88.2
COc1ccc(CCOC(=O)c2ccc(N)c([N+](=O)[O-])c2)cc1 | 89.5
CCCCN1C(=O)C2(NNc3ccccc3O2)c2ccccc21 (stereo not drawn) | 93.7
Cc1ccc(NC(=O)COC(=O)CCc2c[nH]c3ccccc23)cc1[N+](=O)[O-] | 106
